Screening results: PubChem BioAssay, The Scripps Research Institute Molecular Screening Center
M1 ag: agonists of human M1 muscarinic receptor; P11229; CHO-K1 hM1, Fluo-8 calcium fluorescence, agonist mode; 0% DMSO, 100% acetylcholine EC100; activation, % at 3 µM; 360,000 tested, 0.33% active; AID 588814;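 active = activation above the run's mean compound activation plus 3 SD, cut at about 16% in these data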;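 also: peak over basal fluorescence ratio within a 140 s kinetic read after compound addition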
Target sequence (P11229 whole entry, looked up): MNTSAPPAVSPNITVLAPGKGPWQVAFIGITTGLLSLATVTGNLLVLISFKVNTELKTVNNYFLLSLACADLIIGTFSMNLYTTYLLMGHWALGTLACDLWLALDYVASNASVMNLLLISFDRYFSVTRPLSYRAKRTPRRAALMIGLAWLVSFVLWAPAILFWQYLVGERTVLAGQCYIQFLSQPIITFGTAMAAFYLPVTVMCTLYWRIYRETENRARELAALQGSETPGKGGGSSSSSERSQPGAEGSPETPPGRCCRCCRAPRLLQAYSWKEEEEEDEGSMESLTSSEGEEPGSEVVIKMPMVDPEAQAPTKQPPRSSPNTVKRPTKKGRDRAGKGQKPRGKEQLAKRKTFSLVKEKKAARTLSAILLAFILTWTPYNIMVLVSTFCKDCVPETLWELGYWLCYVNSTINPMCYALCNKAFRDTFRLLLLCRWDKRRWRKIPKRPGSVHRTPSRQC
M1 antag: antagonists of human M1 muscarinic receptor. P11229. CHO-K1 hM1, Fluo-8 calcium fluorescence, ACh EC80 antagonist. inhibition, % at 3 µM. 360,000 tested, 1.3% active. AID 588852;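 active = percent inhibition above its own plate's cutoff, namely the mean of that plate's compound wells plus 3 SD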;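 also: peak over basal fluorescence ratio during 140 s after agonist addition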
CHO-K1 Ca antag: counter-screen for M1 antagonists: effect in parental CHO-K1 cells | ATP-induced calcium, Fluo-8 fluorescence | inhibition, % at 3 µM | 360,000 tested, 0.6% active;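 active = inhibition above a per-plate cutoff, the plate's mean sample inhibition plus 3 SD, cut at about 24% in these data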
M1 ag parental: nonselective activator or artifact in parental CHO-K1 cells; Fluo-8 calcium fluorescence; scaled to maximal ATP response, vehicle zero; activation, % at 3 µM; 360,000 tested, 0.48% active; AID 602248; in the data active = activation above about 15%;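 also: untransfected CHO-K1 host cells lacking M1 receptor as counterscreen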
M1 PAM parental: nonselective activator or artifact in parental CHO-K1 calcium assay | ATP EC20, Fluo-8 calcium fluorescence; 0% at ATP EC20, 100% at ATP max | activation, % at 3 µM | 360,000 tested, 0.02% active;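 active = activation above the run cutoff, the mean activation of all test compounds plus 3 SD, cut at about 40% in these data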;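 also: peak over basal fluorescence ratio in a 140 s read after ATP addition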
CHRM1 PAM: positive allosteric modulators of human M1 muscarinic receptor; P11229; CHO-K1 hM1, Fluo-8 calcium fluorescence, ACh EC20; 0% = ACh EC20, 100% = maximal ACh; activation, % at 3 µM; 360,000 tested, 0.088% active; in the data active = activation above about 19%, passing the limit was not always enough
Of the large screens only hits and unclear results are named; the others gave an inactive call. Most compounds without a hit are left out; they make up all but 2.4% or so of the library.

O=c1cc(-c2ccccc2)oc2cc(O)ccc12	none
Cn1cc(S(=O)(=O)NC[C@H]2O[C@@H](n3ccc(=O)[nH]c3=O)[C@H](O)[C@@H]2O)cn1	none
Cc1ccc(C(=O)N2CCN(CCNC(=O)C(=O)NCc3ccc(Cl)cc3)CC2)cc1	none
COC(=O)[C@H](CCSC)NC(=O)NCCC1=CCCCC1	none
CCN1CCN(S(=O)(=O)c2cc(OCC(=O)NC3CCCCC3)c(C)cc2Cl)CC1	CHO-K1 Ca antag 27
N#CC(Sc1ccccn1)c1ccc(Cl)cc1Cl (stereo not drawn)	M1 antag 39
CCN1CCN(c2ncc(C(=O)N3CCN(c4ccccc4OC)CC3)c3ccccc23)CC1	M1 antag 21
OC(c1ccccc1)c1ncc(-c2ccccc2Cl)[nH]1 (stereo not drawn)	none
Cc1ncc(C[n+]2csc(CCOC(=O)CC34CC5CC(CC(C5)C3)C4)c2C)c(N)n1	none
O=C(Nc1ccc(N2CCOCC2)cc1)c1cccc(S(=O)(=O)N2CCCC2)c1	M1 antag 34
[2H]c1c([2H])c([2H])c(C(=O)c2sc(N3CCCCCC3)nc2-c2ccccc2)c([2H])c1[2H]	M1 antag 39
Cn1c2[n+](c3ccc(Cl)cc3c1=O)Cc1ccccc1-2	M1 ag parental 16.0
CCC[C@@H](CN1CCC[C@H]1CN1C(N)=NC[C@@H]1Cc1ccccc1)N1C[C@@H]([C@H](C)CC)N(CCc2ccc(Cl)c(Cl)c2)C1=N	none
N/C(=N\OCc1ccc([N+](=O)[O-])cc1)c1ccncc1	CHO-K1 Ca antag 30
CN(C)c1ccc(CN(C(=O)c2ccccc2Br)C2CCS(=O)(=O)C2)cc1 (stereo not drawn)	none
OCc1nc2ccccc2n1Cc1ccc(Cl)cc1	none
Cc1c(-n2c(-c3ccccc3)nc3ccccc3c2=O)c(=O)n(-c2ccccc2)n1C	M1 ag parental 21
CCOc1cc(C(=O)NC(CC(=O)O)c2ccc(OC3CCCC3)cc2)cc(OCC)c1OCC (stereo not drawn)	CHO-K1 Ca antag 32
COc1ccc(C(=O)N2CCC(C(=O)O)CC2)c2ccccc12	none
COC(=O)Cc1c(C)c2ccc(O)c(CNCc3ccc(OC)c(OC)c3)c2oc1=O	none
CCNC(=O)C1(C)CCN(C(=O)c2ccccc2OC(F)(F)F)C1 (stereo not drawn)	none
COC(=O)CCC(=O)N1CCCC(N2CCN(c3ccc(OC)cc3)CC2)C1 (stereo not drawn)	none
O=C(c1ccc2c(=O)n3c(nc2c1)CCC3)N1CCN(S(=O)(=O)c2cccc(F)c2)CC1	none
COc1ccc(NC(=O)C2CCN(S(=O)(=O)c3ccc(OC)c(OC)c3)CC2)c(OC)c1	CHO-K1 Ca antag 26
O=C(N/N=C/c1ccco1)c1cc([N+](=O)[O-])cc([N+](=O)[O-])c1	none
Cc1cc(C(=O)CSc2nc(N)cc(=O)[nH]2)c(C)n1CC1CCCO1 (stereo not drawn)	none
O=S(=O)(CC(O)(c1ccccc1)c1ccccc1)CC(O)(c1ccccc1)c1ccccc1	none
Cc1cccc(OCC(=O)Nc2ccc3oc(=O)ccc3c2)c1	M1 ag parental 18.7
CCC(=O)c1ccc(OCC(=O)OCC(=O)Nc2cccc(S(=O)(=O)N3CCCC3)c2)cc1	none
CCN1CCN(c2ncc(C(=O)Nc3cc(Cl)c(OC)cc3OC)c3ccccc23)CC1	M1 antag 34
Nc1nc(SCC(=O)O)[nH]c(=O)c1NC(=O)c1ccccc1F	none
NS(=O)(=O)c1ccc(CCNC(=O)c2ccc([N+](=O)[O-])s2)cc1	none
COc1cc(S(=O)(=O)N2CCN(C(=O)c3cccs3)CC2)ccc1NC(C)=O	none
Cc1c(OCC(=O)NCc2cccnc2)ccc2c3c(c(=O)oc12)CCCC3	none
CCc1c(C#N)c(SCCC(=O)Nc2ccc(F)cc2)nc2c1C(=O)CC(C)(C)C2	M1 antag 38
C/C(=N\Nc1ccccn1)c1ccc(OC(F)F)cc1	M1 ag parental 17
Cc1cccc(OCC(=O)Nc2ccc(N3CCN(C(=O)c4ccco4)CC3)cc2)c1	CHO-K1 Ca antag 28.6, M1 ag parental 16.1
CCOC(=O)c1sc(-c2ccccn2)nc1C	M1 ag parental 15.7
OC1c2cc(Br)ccc2N=C2CCCCCN21 (stereo not drawn)	M1 antag 78
O=C1Nc2cccnc2N(C(=O)CCl)c2ccccc21	none
COc1ccccc1C(=O)Nc1ccc(N2CCCCC2)cc1	none
NNC(=O)C(Cc1cnc[nH]1)NC(=O)OCc1ccccc1 (stereo not drawn)	none
O=C(CNC(=O)c1ccc(Br)o1)NNC(=O)c1ccccc1O	none
COc1cccc(C2/C(=C(\O)c3ccc4c(c3)OCCO4)C(=O)C(=O)N2CCCN2CCOCC2)c1OC (stereo not drawn)	none
Cn1c(/C(C#N)=C/c2cccc(O)c2)nc2ccccc21	none
CCN(CC)CC#CCC(C)(c1ccccc1)c1ccccc1	M1 antag 72
Cc1cc(NC2CCCCC2)nc(NCc2ccccc2)n1	M1 antag 35.4, M1 ag parental 15.1
CC(C)NC(=O)C1(C)CCN1C(=O)Cc1ccc(-c2ccccc2)cc1 (stereo not drawn)	none
CC1CCCN(S(=O)(=O)c2ccc(C(=O)Nc3nnc(C4CC4)o3)cc2)C1 (stereo not drawn)	CHO-K1 Ca antag 24.6
CCOc1cccc2cc(C(=O)Oc3ccc(OC)cc3)c(=O)oc12	M1 ag parental 16
CCOCCn1ccc2c(OCC(=O)Nc3cc(OC)ccc3OC)cccc2c1=O	none
Nc1cc(=O)[nH]c(=S)n1-c1ccccc1	CHO-K1 Ca antag 32
CC[C@H]1c2[nH]c3ccccc3c2C[C@H]2C(=O)N(c3ccc(F)cc3)C(=O)N21	CHO-K1 Ca antag 24
O=C(Cc1ccc(Cl)cc1Cl)Nc1cccc(S(=O)(=O)Nc2ccccc2F)c1	none
Nc1ccc(-c2c3ccc(=O)cc-3oc3cc(O)ccc23)cc1C(=O)O	M1 ag 278, M1 antag 55, CHO-K1 Ca antag 27, M1 ag parental 133
CCn1c(SCC(=O)Nc2ccc3c(c2)OCO3)nc2c(c1=O)SC(C)C2 (stereo not drawn)	none
COc1cccc(C2CC(c3cccs3)=NN2C(=O)CSC2=NN3CCCC(=O)N=C3S2)c1OC (stereo not drawn)	CHO-K1 Ca antag 24.5
N#C/C(=C\c1ccccn1)c1nc2ccccc2s1	M1 ag 28, CHO-K1 Ca antag 34, M1 ag parental 34
C/C(CC(C)C)=N\NC(=O)Nc1ccccc1	none
O=C(CN1C(=O)c2ccc([N+](=O)[O-])cc2C1=O)NCCC1=CCCCC1	none
OC(c1cc(-c2cccc(Cl)c2)nc2ccccc12)C1CCCCN1 (stereo not drawn)	M1 ag parental 27
COc1ccc(-c2nc3ccc(Cl)cn3c2Cc2ccsc2)cc1OC	none
OC(CNCCNc1ncccc1C(F)(F)F)Cn1ccc2ccccc21 (stereo not drawn)	M1 ag 20
